What was measured:
Test in all cases: thermal shift delta Tm vs DMSO control; higher = stronger stabilization (binding)
Settings in all cases: 12.5 µM; protein concentration 2 µM
LOC_OS01G01410-cb001 = test system: LOC_OS01G01410-cb001
Method in brief: (§1)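 Thermal shift values come from differential scanning fluorimetry on purified rice kinase domains made in E. coli, with melting temperatures obtained from Boltzmann fits. Samples of 19.5 μl held 2 μM kinase, 100 mM potassium phosphate pH 7.5, 150 mM NaCl, 10% glycerol, 5 × SYPRO Orange and compound in DMSO, and were heated from 25°C to 95°C at 0.05°C/s. Each shift is a triplicate mean relative to the DMSO-only protein sample.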

LOC_OS01G02750-cb003 = test system: LOC_OS01G02750-cb003
Method in brief: as §1

LOC_OS01G10900-cb004 = test system: LOC_OS01G10900-cb004
Method in brief: as §1

LOC_OS01G13800-cb001 = test system: LOC_OS01G13800-cb001
Method in brief: as §1

LOC_OS01G14860-cb001 = test system: LOC_OS01G14860-cb001
Method in brief: as §1

LOC_OS01G21960-cb002 = test system: LOC_OS01G21960-cb002
Method in brief: as §1

LOC_OS01G39600-cb002 = test system: LOC_OS01G39600-cb002
Method in brief: as §1

LOC_OS01G48390-cb002 = test system: LOC_OS01G48390-cb002
Method in brief: as §1

LOC_OS01G51400-cb002 = test system: LOC_OS01G51400-cb002
Method in brief: as §1

LOC_OS01G52050-cb004 = test system: T1, LOC_OS01G52050-cb004
T1 sequence (whole entry): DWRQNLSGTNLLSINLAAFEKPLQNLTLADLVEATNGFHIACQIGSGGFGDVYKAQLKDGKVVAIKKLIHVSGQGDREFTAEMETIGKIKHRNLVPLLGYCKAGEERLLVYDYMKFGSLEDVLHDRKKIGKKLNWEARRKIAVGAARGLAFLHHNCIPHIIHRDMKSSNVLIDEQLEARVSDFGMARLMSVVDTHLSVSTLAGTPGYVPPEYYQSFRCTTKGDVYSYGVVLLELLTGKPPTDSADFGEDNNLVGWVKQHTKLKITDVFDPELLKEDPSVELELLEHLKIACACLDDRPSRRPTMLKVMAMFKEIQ
Method in brief: as §1

LOC_OS01G57100-cb003 = test system: LOC_OS01G57100-cb003
Method in brief: as §1

LOC_OS01G60330-cb001 = test system: LOC_OS01G60330-cb001
Method in brief: as §1

LOC_OS01G60700-cb002 = test system: LOC_OS01G60700-cb002
Method in brief: as §1

LOC_OS01G63280-cb003 = test system: LOC_OS01G63280-cb003
Method in brief: as §1

LOC_OS01G67340-cb003 = test system: LOC_OS01G67340-cb003
Method in brief: as §1

LOC_OS01G70970-cb002 = test system: LOC_OS01G70970-cb002
Method in brief: as §1

LOC_OS02G07810-cb001 = test system: LOC_OS02G07810-cb001
Method in brief: as §1

LOC_OS02G08530-cb003 = test system: LOC_OS02G08530-cb003
Method in brief: as §1

LOC_OS02G14120-cb001 = test system: LOC_OS02G14120-cb001
Method in brief: as §1

LOC_OS02G17970-cb001 = test system: LOC_OS02G17970-cb001
Method in brief: as §1
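Also: purified Escherichia coli-expressed rice kinase domain construct.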

SMILES | thermal shift delta Tm (LOC_OS01G01410-cb001) [°C] | thermal shift delta Tm (LOC_OS01G02750-cb003) [°C] | thermal shift delta Tm (LOC_OS01G10900-cb004) [°C] | thermal shift delta Tm (LOC_OS01G13800-cb001) [°C] | thermal shift delta Tm (LOC_OS01G14860-cb001) [°C] | thermal shift delta Tm (LOC_OS01G21960-cb002) [°C] | thermal shift delta Tm (LOC_OS01G39600-cb002) [°C] | thermal shift delta Tm (LOC_OS01G48390-cb002) [°C] | thermal shift delta Tm (LOC_OS01G51400-cb002) [°C] | thermal shift delta Tm (LOC_OS01G52050-cb004) [°C] | thermal shift delta Tm (LOC_OS01G57100-cb003) [°C] | thermal shift delta Tm (LOC_OS01G60330-cb001) [°C] | thermal shift delta Tm (LOC_OS01G60700-cb002) [°C] | thermal shift delta Tm (LOC_OS01G63280-cb003) [°C] | thermal shift delta Tm (LOC_OS01G67340-cb003) [°C] | thermal shift delta Tm (LOC_OS01G70970-cb002) [°C] | thermal shift delta Tm (LOC_OS02G07810-cb001) [°C] | thermal shift delta Tm (LOC_OS02G08530-cb003) [°C] | thermal shift delta Tm (LOC_OS02G14120-cb001) [°C] | thermal shift delta Tm (LOC_OS02G17970-cb001) [°C]
CCCCNc1ncc2c(-c3ccc(CN4CCN(C)CC4)cc3)cn([C@H]3CC[C@H](O)CC3)c2n1 | 5.57 | 6.91 | 0.53 | -0.91 | 2.44 | 2.55 | 7.19 | 3.3 | 0.81 | 9.81 | 3.5 | 14.9 | 0.56 | 0.95 | 10.1 | 8.18 | -0.25 | 5.26 | 12.2 | -0.42
CCS(=O)(=O)N1CCN(c2ccc(Nc3ncc(C(N)=O)c(NC4CC4)n3)cc2)CC1 | 5.29 | 1.8 | 1.08 | 0.55 | 3.61 | 2.53 | 4.63 | 1.17 | 1.11 | 5.37 | 0.76 | 9.63 | 1.4 | 1.68 | 3.04 | 7.22 | 0.35 | 3.19 | 5.36 | 1.18
Cc1ccc(CNc2ncnc3ccc(-c4ccc(CO)o4)cc23)o1 | 0.69 | 1.49 | 0.39 | -0.33 | 0.56 | 0.93 | 0.85 | 0.79 | 0.24 | 1.21 | 1.69 | 0.84 | 0.78 | 0.26 | -0.04 | 0.37 | 0.27 | 1.61 | 3.01 | 1.11
CSc1cccc(Nc2ncc3cc(-c4c(Cl)cccc4Cl)c(=O)n(C)c3n2)c1 | 0.57 | 0.56 | 1.7 | 0.31 | 0.06 | 0.55 | -0.21 | 0.12 | 0.18 | 0.18 | 1.54 | 0.88 | 0.94 | 0.6 | 0.72 | 0.3 | 0.11 | 0.12 | 0.99 | -0.06
CCCCNc1ncc(C(=O)NCc2ccc(-n3ccnc3)cc2)c(NC2CCC(O)CC2)n1 (stereo not given) | 3.78 | 2.44 | 0.58 | -0.06 | 4.73 | 1.72 | 2.74 | 2.96 | 0.43 | 7.56 | 2 | 9.72 | 1.49 | 0.72 | 10.2 | 4.54 | 0.76 | 4.03 | 7.7 | 1.08
Cc1cc(CN2CCN(c3c(Br)cnc4nc(-c5ccc(N6CCN(C)CC6)cc5)[nH]c34)CC2)no1 | 4.15 | 1.45 | 1.57 | 0.82 | 0.83 | 2.01 | 4.92 | 3.13 | 0.84 | 0.67 | 0.54 | 3.22 | 0.17 | 0.23 | 1.36 | 1.3 | 0.7 | 0.33 | 4.66 | 0.14
Nc1nc(N)c(N=O)c(OCC2CCCCC2)n1 | 0.83 | 0.95 | 0.44 | -0.3 | 1.5 | 1.67 | -1.66 | 0.08 | 0.44 | 1.13 | 1.14 | 2.6 | 1.46 | 0.91 | 0.46 | 1.27 | 0.51 | 0.99 | 2.99 | 0.61
Cc1cc2c(F)c(Oc3ncnn4cc(OC[C@@H](C)OC(=O)[C@H](C)N)c(C)c34)ccc2[nH]1 | 1.74 | 0.78 | 0.61 | 0.4 | 0.52 | 0.54 | 0.75 | 0.96 | -0.47 | -0.05 | 2.01 | 2.03 | 1.53 | 0.53 | 0.06 | 0.49 | 0.41 | 0.78 | 0.99 | 0.23
NC1(Cc2ccc(Cl)cc2)CCN(c2ncnc3[nH]ccc23)CC1 | 0.45 | 0.58 | -0.03 | 0.07 | 1.34 | 0.89 | 0.46 | 3.31 | 0.45 | 0.94 | 2.25 | 2.06 | 0.71 | 0.51 | 0.58 | 0.53 | 0.47 | 1.24 | 1.88 | 0.79
COc1cc2nccc(Oc3ccc(NC(=O)C4(C(=O)Nc5ccc(F)cc5)CC4)cc3)c2cc1OC [Cabozantinib malate (XL184)] | 0.01 | 0.45 | 0.03 | 0.12 | 0.34 | 0.57 | 0.26 | 3.62 | 0.63 | 0.38 | 1.34 | 0.89 | 1.35 | 0.47 | 0.53 | 0.57 | 1.09 | 1.12 | 0.46 | 0.98
COc1cc2c(Nc3ccc(NC(=O)c4ccccc4)cc3)ncnc2cc1OCCCN1CCOCC1 | 2.69 | 0.98 | -0.03 | 0.65 | 0.52 | 0.26 | 1.98 | 0.89 | 0.34 | 0.94 | 0.97 | 1.05 | 0.6 | 1.19 | 0.4 | 1.66 | 1.37 | 0.66 | 0.79 | 0.45
N#CC(=C(/N)Sc1ccccc1N)/C(C#N)=C(\N)Sc1ccccc1N | 1.35 | 1.84 | -0.2 | 0.46 | 0.53 | 0.18 | 1.48 | 0.24 | 0.39 | 2.41 | -0.44 | 2.17 | 0.48 | 2.36 | 0.77 | 0.62 | 1.33 | 1.04 | 0.63 | 0.85

— the supplement of paper PMC9694430
